Rows were chosen to be rich in hits. Some 11% of all compounds tested hit in one or more screens of this group.
Gal4-VP16 FLuc = Gal4-VP16 reporter inhibition counter-screen. 310,000 compounds, 3.5% hits. Drosophila S2 Gal4-VP16 UAS-luciferase, luminescence, 20 h. Potency, µM (titrated, usually from 53.6 µM), most hits filed as inhibitors;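 note: Gal4-VP16 expression switched on by copper sulfate through the metallothionein promoter; nearly all actives have a fitted effect of over 50% in size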
MCF10A rerep = inducers of DNA re-replication in MCF 10A breast cells; MCF 10A DNA re-replication, Hoechst nuclear intensity, 48 h; Potency, µM (doses to about 46.1 µM), actives largely listed as activators; 350,000 compounds, 2.9% hits; note: nearly all actives have a fitted effect of over 50% in size
RORg inh = inhibitors of mouse ROR gamma transcriptional activity | P51450 | Drosophila S2 Gal4-RORgamma UAS-luciferase reporter, 20 h | Potency, µM (highest dose often 53.6 µM), hits mostly inhibitors | 310,000 compounds, 5.4% hits | AID 2551; note: nearly all actives have a fitted effect of over 60% in size
Target sequence (P51450 whole entry, looked up, the tested form may be a part): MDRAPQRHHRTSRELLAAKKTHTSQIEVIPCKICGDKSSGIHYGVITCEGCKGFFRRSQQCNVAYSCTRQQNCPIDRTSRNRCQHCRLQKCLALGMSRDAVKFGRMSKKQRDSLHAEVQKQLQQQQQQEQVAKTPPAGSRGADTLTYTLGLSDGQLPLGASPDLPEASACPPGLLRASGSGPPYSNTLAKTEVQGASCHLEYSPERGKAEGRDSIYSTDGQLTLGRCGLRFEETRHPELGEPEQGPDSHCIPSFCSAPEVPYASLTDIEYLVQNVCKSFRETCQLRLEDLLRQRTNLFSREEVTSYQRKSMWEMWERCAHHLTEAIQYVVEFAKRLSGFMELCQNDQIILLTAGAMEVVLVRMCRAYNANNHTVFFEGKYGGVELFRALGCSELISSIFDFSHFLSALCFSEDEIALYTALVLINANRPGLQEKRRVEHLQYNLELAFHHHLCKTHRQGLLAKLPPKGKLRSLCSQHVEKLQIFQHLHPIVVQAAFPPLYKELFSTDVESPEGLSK
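In this cell-based reporter format, copper sulfate (700 uM final) drives Gal4–ROR gamma fusion expression from a metallothionein promoter in Drosophila Schneider cells; compounds preincubated 1 hr, reporter read after 20 hr at ambient temperature.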
IL1B secr inh = inflammasome signaling inhibition, IL-1 beta readout | THP-1 LPS/ATP IL-1B secretion, AlphaLISA, 16 h; stronger effect = lower value | activity change, % at 57.5 µM | 360,000 compounds, 4.7% hits; in the data active = activity change below about -50%; inconclusive = mostly about -30% to -49%
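THP-1 cells pretreated 1 hr with compounds (up to 57.5 uM final), then stimulated with LPS (250 ng/mL final) plus ATP (1.25 mM final); secreted IL-1B measured by AlphaLISA after 16 hr, decreased signal indicating inhibition.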
SW480 rereplic = inducers of DNA re-replication in SW480 colon cancer cells | SW480 DNA re-replication, Hoechst DNA content imaging, 48 h | Potency, µM (titrated, usually from 46.1 µM), actives largely listed as activators | 340,000 compounds, 1.8% hits | AID 624297; note: nearly all actives have a fitted effect of over 55% in size
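Cells (250 per well) received 23 nL compound or DMSO by pin tool and were kept 48 hr at 37 C, 5% CO2. Nuclei were then stained with Hoechst for 40 min and scanned for DNA content.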
A number is an active result; – = inactive; ? = inconclusive; · = not tested or not shown; [ ] = another dose, or the depositor's remark. Unless noted, calls come from the whole dose curve; as a rule, active = well fitted curve in the direction sought with a large enough effect; inconclusive = small, poorly fitted or top-dose-only effect, or another doubt; inactive = no such curve, though single readings can be large; an effect the other way counts as inactive or inconclusive.

SMILES | Gal4-VP16 FLuc | MCF10A rerep | RORg inh | IL1B secr inh | SW480 rereplic
C=CCOc1c(OC)cc(/C=N/Nc2cccc(C(=O)O)c2)c(Br)c1Br | – | 21µM | – | – | 2.1µM
CC(C)Oc1ccc(CSC(=N)N)cc1 | – | – | – | – | –
NS(=O)(=O)c1ccc(NC(=O)c2ccc(-c3ccccc3)cc2)cc1 | – | – | – | – | ?
CNc1sc(C(=O)c2cccs2)c(N)c1-c1nc2ccccc2s1 | 4µM | ? | ? | – | –[9.22 µM]
NS(=O)(=O)c1ccc(CCNC(=O)C(=O)c2cn(CC(=O)N3CCCC3)c3ccccc23)cc1 | – | – | – | – | –
Cc1cccc(COCC(Cc2ccccc2)N2CCN(C(=O)c3ccc(C(F)(F)F)cc3)CCC2=O)c1 (stereo unspecified) | ? | ? | ? | -75.9 | –
O=C1/C(=C\c2cccnc2)Sc2ccccc21 | ? | ? | ? | – | –
OC(c1ccccc1)(c1nc(-c2ccc(F)c(Cl)c2)cs1)C(F)(F)F (stereo unspecified) | · | · | · | – | ·
Nc1nc(-c2ccc(Oc3ccccc3)cc2)cs1 | – | – | – | – | –
Cn1c(SCc2ccccc2)nnc1-c1ccc2c(c1)OCO2 | – | – | ? | – | –
COc1cc2c(cc1OC)OC(C)(C)C=C2 | – | · | – | · | ·
NC1=NCC(O)=C1c1nc2ccccc2[nH]1 | – | – | 11.2µM | – | –
CN(C)c1ccc(-c2nnc(-c3ccccc3F)o2)cc1 | ? | – | 11.2µM | – | –
S=c1sc2c(Cl)ncnc2n1-c1ccccc1 | ? | 2.06µM | ? | -96.3 | ?
Cc1cc(C)n(-c2nnc(C)c(=O)[nH]2)n1 | – | – | 15.8µM | – | –
CCOC(=O)c1c(NC(N)=O)sc(C)c1C | · | – | –[0.365 µM] | – | –
Cc1cc(C(=O)Nc2cccc(NC(=O)c3ccco3)c2)ccc1[N+](=O)[O-] | – | – | ? | -79.0 | –
COc1ccc(CCC(=O)Nc2cc(Cl)ccc2OC)cc1 | – | ? | – | – | ?
COc1ccc(S(N)(=O)=O)cc1C(=O)OCCCC(=O)c1ccccc1 | · | – | · | – | ?
COc1ccccc1NS(=O)(=O)c1cccc(C(=O)OCC(=O)Nc2cc(C)on2)c1 | – | – | 11.2µM | – | –
Cc1cc(C)n(CCCNC(=O)c2ccc(C)o2)n1 | · | – | · | – | –
O=C(Nc1ccc(C(F)(F)F)cc1Cl)c1ccc(Cn2cc(Br)cn2)o1 | – | 13µM | – | – | –
CCC(=O)NC(=S)Nc1ccccc1C(F)(F)F | · | – | · | – | –
COc1ccc(-c2csc(NC(=S)NC(=O)c3cccs3)n2)cc1OC | 14µM | ? | 4.5µM | – | –
C[C@@]12CC(=O)C3=C(CCCC3=O)N1CCc1ccccc12 | – | · | – | · | ·
SMILES | Gal4-VP16 FLuc | MCF10A rerep | RORg inh | IL1B secr inh | SW480 rereplic
O=C(COC(=O)/C=C/c1cccc(C(F)(F)F)c1)NCc1cccs1 | · | ? | · | – | –
Cc1cc(CSc2ccccc2)ccc1NC(=O)c1ccc(C)c([N+](=O)[O-])c1 | – | – | – | – | –
O=C(NN=Cc1ccc2c(c1)OCO2)c1ccccc1 | · | – | · | – | –
O=Cc1ccc(CO)o1 | – | · | – | · | ·
Cc1cc(C)cc(NC2=NC3(CCCCC3)N=C(N)N2)c1 | – | 21µM | – | – | ?
COc1ccccc1/C=N/Nc1cc(C)nc2ccc(C)cc12 | – | – | –[1.91 µM] | – | –
